The values that follow come from PubChem BioAssay (Tox21).

Test [1] is described as follows: qHTS assay to test for compound auto fluorescence at 535 nm (green) in HEK293 cells (AID 720680). On the technique in general: qHTS replaces the single test concentration by a dilution series.
Test [2] can be described thus: qHTS assay to test for compound auto fluorescence at 460 nm (blue) in HEK293 cell free culture (AID 720681). A digest of the protocol:
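Test compounds were pinned into cell-free culture medium (DMEM with 10% FBS) and fluorescence was read directly at Ex/Em 405/460 nm. Signals were expressed as fluorescence equivalents of triamterene, with DMSO vehicle as control.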

The nature of test [3]: qHTS assay to test for compound auto fluorescence at 535 nm (green) in HEK293 cell free culture (AID 720682). In short, it runs like this:
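No cells present: wells hold DMEM supplemented with 10% FBS, into which compound or vehicle is pinned. Green emission is then recorded (485 nm excitation, 535 nm emission) and scaled to fluorescein.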

Test [4] is described as follows: qHTS assay to test for compound auto fluorescence at 590 nm (red) in HEK293 cell free culture (AID 720683). In short, it runs like this:
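Tox21 10K library compounds were pinned into cell-free DMEM with 10% FBS and fluorescence was read at excitation 540 nm. Activity is expressed as Rose Bengal sodium equivalency.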

Test [5] can be described thus: qHTS assay to test for compound auto fluorescence at 590 nm (red) in HepG2 cell free culture (AID 720684). In short, it runs like this:
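Red fluorescence (540 nm excitation, 590 nm emission) was measured after compound transfer into cell-free MEM supplemented with 10% FBS. Values are equivalencies against Rose Bengal sodium.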

Test [6] is described as follows: qHTS assay to test for compound auto fluorescence at 460 nm (blue) in HepG2 cell free culture (AID 720685). A digest of the protocol:
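Compound (23 nL) or DMSO pinned into cell-free MEM with 10% FBS; blue fluorescence read at 405/460 nm excitation/emission, expressed as auto-fluorescence equivalency to triamterene.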

Test [7] is described as follows: qHTS assay to test for compound auto fluorescence at 535 nm (green) in HepG2 cell free culture (AID 720686).
A short description of test [8]: qHTS assay to test for compound auto fluorescence at 460 nm (blue) in HepG2 cells (AID 720687). In short, it runs like this: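 Cells (2,000/well in MEM with 10% FBS) attached overnight at 37 C, then were exposed to compound or DMSO for 1 hr at 37 C, 5% CO2. Fluorescence read at Ex/Em 405/460 nm, expressed as triamterene-equivalent signal.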
Test [9] addresses Glucocorticoid receptor (Homo sapiens) (UniProt P04150). As to the kind of experiment: qHTS assay to identify small molecule antagonists of the glucocorticoid receptor (GR) signaling pathway (AID 720692; active = well fitted inhibition curve with a large enough effect in the signal ratio in the repeat runs, not every such curve was filed as active; the % refers to the signal ratio; also: potency is read from the fitted curve at half-maximal effect). A digest of the protocol: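 Cells plated, rested 4 h at 37 C/5% CO2; compounds in DMSO pin-transferred; dexamethasone added to 5 nM final; 18 h at 37 C; B/G FRET substrate added, 2 h room temperature; fluorescence measured.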

The nature of test [10]: qHTS assay to identify small molecule antagonists of the glucocorticoid receptor (GR) signaling pathway - cell viability counter screen (AID 720693). Also: nearly all actives have a fitted effect of over 55% in size.
Test [11] can be described thus: qHTS assay for identifying genotoxic compounds that show differential cytotoxicity against isogenic chicken DT40 cell lines with known DNA damage response pathways - wild type cell line (AID 743012). Also: nearly all actives have a fitted effect of over 60% in size. Also: potency is read from the fitted curve at half-maximal effect. A digest of the protocol:
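Cells (DT40 wild type, 300/well) are treated with DMSO-dissolved compounds after a ~0.5 h pre-incubation and kept 40 h at 37 C/5% CO2. Viability is then measured by CellTiter-Glo luminescence following 30 min at room temperature.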

The nature of test [12]: qHTS assay for identifying genotoxic compounds that show differential cytotoxicity against isogenic chicken DT40 cell lines with known DNA damage response pathways - Rev3 mutant cell line (AID 743014). Also: nearly all actives have a fitted effect of over 55% in size. Also: potency is read from the fitted curve at half-maximal effect.
Test [13] is described as follows: qHTS assay for identifying genotoxic compounds that show differential cytotoxicity against isogenic chicken DT40 cell lines with known DNA damage response pathways - Rad54/Ku70 mutant cell line (AID 743015). Also: nearly all actives have a fitted effect of over 60% in size. Also: potency is read from the fitted curve at half-maximal effect.
The nature of test [14]: qHTS assay to identify small molecule antagonists of the androgen receptor (AR) signaling pathway - cell viability counter screen (AID 743033; also: nearly all actives have a fitted effect of over 45% in size).
Test [15] can be described thus: qHTS assay to identify small molecule antagonists of the androgen receptor (AR) signaling pathway using the MDA cell line - cell viability counter screen (AID 743041; also: nearly all actives have a fitted effect of over 45% in size). A digest of the protocol:
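MDA-kb2 AR-luc human breast carcinoma cells (MMTV-luciferase, AR/GR responsive) were treated with compounds plus R1881 agonist for 16 h at 37 °C. Viability was read as CellTiter-Fluor fluorescence in the same wells as the reporter assay.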

For test [16], the target named is Androgen receptor (Homo sapiens) (UniProt P10275). Put plainly: qHTS assay to identify small molecule agonists of the androgen receptor (AR) signaling pathway (AID 743036; active = well fitted activation curve with a large enough effect in the signal ratio in the repeat runs, with a control signal flat, not every such curve was filed as active; the % refers to the signal ratio). A digest of the protocol: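 Quantitative HTS of the Tox21 10K library in HEK293 cells bearing a stably integrated UAS-controlled beta-lactamase reporter. Compound exposure lasted 16 h at 37C. Reporter activity was detected by FRET substrate fluorescence after 2 h at room temperature.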
Chain of Androgen receptor (Homo sapiens) (P10275 whole entry, looked up): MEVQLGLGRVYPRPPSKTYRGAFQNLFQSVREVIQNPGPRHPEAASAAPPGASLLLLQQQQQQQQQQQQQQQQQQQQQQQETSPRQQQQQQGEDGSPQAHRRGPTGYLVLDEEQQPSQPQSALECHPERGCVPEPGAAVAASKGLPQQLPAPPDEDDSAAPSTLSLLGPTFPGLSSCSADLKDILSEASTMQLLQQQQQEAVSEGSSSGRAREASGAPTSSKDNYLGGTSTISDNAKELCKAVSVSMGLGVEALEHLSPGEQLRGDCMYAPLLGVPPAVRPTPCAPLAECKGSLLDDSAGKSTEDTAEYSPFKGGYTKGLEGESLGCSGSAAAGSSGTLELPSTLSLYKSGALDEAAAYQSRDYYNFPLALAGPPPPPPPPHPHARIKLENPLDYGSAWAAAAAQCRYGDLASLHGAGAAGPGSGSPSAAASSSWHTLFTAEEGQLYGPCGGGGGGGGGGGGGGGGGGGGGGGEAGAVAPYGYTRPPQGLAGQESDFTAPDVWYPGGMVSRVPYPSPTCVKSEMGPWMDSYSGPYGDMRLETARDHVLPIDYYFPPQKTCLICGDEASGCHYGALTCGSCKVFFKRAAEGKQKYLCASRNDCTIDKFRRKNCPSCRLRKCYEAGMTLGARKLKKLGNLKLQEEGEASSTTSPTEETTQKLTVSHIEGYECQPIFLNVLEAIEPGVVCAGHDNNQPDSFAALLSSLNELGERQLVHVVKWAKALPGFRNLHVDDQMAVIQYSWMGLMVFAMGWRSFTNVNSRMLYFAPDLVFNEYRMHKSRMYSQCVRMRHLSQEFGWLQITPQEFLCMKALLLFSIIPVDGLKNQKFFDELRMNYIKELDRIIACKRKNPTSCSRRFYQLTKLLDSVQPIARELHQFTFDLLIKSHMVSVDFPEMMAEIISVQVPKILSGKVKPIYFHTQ

Test [17] has the same target. Put plainly: qHTS assay to identify small molecule agonists of the androgen receptor (AR) signaling pathway using the MDA cell line (AID 743040; also: nearly all actives have a fitted effect of over 20% in size). A digest of the protocol: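 MDA-kb2 breast carcinoma cells stably carrying an MMTV-driven luciferase reporter (AR- and GR-responsive) were seeded and held 5 h at 37C, 0% CO2, then exposed to compounds in DMSO for 16 h. Luminescence was read 30 min after ONE-Glo addition.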

The target is the same in test [18]. Put plainly: qHTS assay to identify small molecule antagonists of the androgen receptor (AR) signaling pathway using the MDA cell line (AID 743042; also: nearly all actives have a fitted effect of over 55% in size). A digest of the protocol:
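MDA-kb2 cells (human breast carcinoma, stably carrying an MMTV-luciferase reporter responsive to AR and GR) were plated at 3,000 cells/well and preincubated 5 hr at 37C, then given compound plus R1881 agonist for 16 h. ONE-Glo luminescence was read.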

Unmarked numbers belong to inactive results. Records with an inconclusive call do not appear. Active and inactive are the calls of the source. Unless noted, calls follow the shape of the dose curve; as a rule, active = well fitted curve in the direction sought with a large enough effect in the repeat runs; inconclusive = weak or mixed curves; inactive = no such curve, though single readings can be large; an effect the other way counts as inactive or inconclusive.
% is scaled to controls: 0 for no effect and ±100 for the full control effect.

Chain of Glucocorticoid receptor (Homo sapiens) (P04150 whole entry, looked up): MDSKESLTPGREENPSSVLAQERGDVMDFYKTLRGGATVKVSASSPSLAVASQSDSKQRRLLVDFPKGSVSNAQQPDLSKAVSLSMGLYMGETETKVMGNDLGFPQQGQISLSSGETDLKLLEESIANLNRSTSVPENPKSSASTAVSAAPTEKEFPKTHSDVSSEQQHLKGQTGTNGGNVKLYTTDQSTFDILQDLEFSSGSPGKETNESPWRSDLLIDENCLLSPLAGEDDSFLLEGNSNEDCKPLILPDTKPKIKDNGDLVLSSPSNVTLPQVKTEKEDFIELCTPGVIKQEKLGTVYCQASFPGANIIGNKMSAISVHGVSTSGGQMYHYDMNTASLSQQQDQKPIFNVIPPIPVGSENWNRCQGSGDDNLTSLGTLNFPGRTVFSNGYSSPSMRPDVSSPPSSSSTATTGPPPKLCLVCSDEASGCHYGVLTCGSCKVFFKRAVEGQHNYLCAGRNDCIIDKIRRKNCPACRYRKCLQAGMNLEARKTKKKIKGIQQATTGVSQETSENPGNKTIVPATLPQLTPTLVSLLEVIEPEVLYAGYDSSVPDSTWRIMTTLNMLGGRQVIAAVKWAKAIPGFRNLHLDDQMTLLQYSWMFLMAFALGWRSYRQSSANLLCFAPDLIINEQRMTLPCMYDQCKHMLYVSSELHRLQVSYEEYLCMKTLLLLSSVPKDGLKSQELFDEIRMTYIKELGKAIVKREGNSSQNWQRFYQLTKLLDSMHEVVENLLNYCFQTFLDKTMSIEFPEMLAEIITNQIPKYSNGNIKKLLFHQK

`CCC1(CC)C(=O)N=C(O)NC1=O`: the outcome in test [1], in test [3], in test [4] and in test [5] was inactive. For the same compound, the Potency result in [2], in test [6], in [7], in [8], in test [9] and in test [10] was “inactive” in each case. In addition, the Potency result in test [11], in [12], in test [13], in [14] and in test [15] was “inactive” in each case.

In the case of `CC(Cc1ccc(O)cc1)NCC(O)c1cc(O)cc(O)c1` (stereo not given), the result in [1], in test [3], in test [4] and in test [5] was inactive. The Potency entry in [2], in test [6], in test [7], in [8], in test [9] and in test [10] was “inactive” each time. Also, the Potency result in test [11], in test [12], in [13], in test [14] and in test [15] was “inactive” throughout.

Regarding `O=[N+]([O-])C(Br)Br`, the compound was called inactive in test [1], in test [3], in test [4], in test [5], in test [16] and in test [17]. Also, the Potency entry in test [2], in test [6], in [7], in test [8], in test [9] and in [14] was “inactive” throughout. In addition, the Potency result in [15] and in test [18] was “inactive” in each case.

Turning to `Clc1c(Cl)c(Cl)c(Cl)c(Cl)c1Cl`, the fluorescence, % of fluorescein in test [1] was 0.081% [at 3.72 µM]. In addition, the fluorescence, % of fluorescent control was -0.026% [at 3.72 µM] in test [2], 0.029% [at 3.72 µM] in test [4], 0.0528% [at 3.72 µM] in test [6] and -0.0163% [at 3.72 µM] in test [8]. Further, the activity change in test [3] was 0.0009% [at 3.72 µM]. Also, in [5], the fluorescence, % of Rose Bengal is -0.0219% [at 3.72 µM]. In addition, the fluorescence, % of fluorescein control in [7] was -0.0548% [at 3.72 µM]. For the same compound, the activity change, negative = inhibition in test [9] is -10.3% [at 7.04 µM]. The results for the viability change, negative = cytotoxic in test [10] and in test [15] were -7.19% [at 7.04 µM] and -2.06% [at 8.47 µM], respectively. In addition, the activity change, negative = cytotoxicity in test [11] is 20.8% [at 8.52 µM]; in [13], -2.7% [at 8.55 µM]; in test [14] it was 3.9% [at 7.04 µM]. Besides, the activity, negative = cytotoxicity in test [12] is 6.09% [at 8.53 µM].

Turning to `O=C(NC(=O)c1c(F)cccc1F)Nc1ccc(Oc2ccc(C(F)(F)F)cc2Cl)cc1F`, the outcome in test [1], in [3], in test [4] and in test [5] was inactive. Besides, the Potency entry in test [2], in test [6], in test [7], in [8] and in [10] was “inactive” each time. Also, the Potency was 4.33 µM (active) in test [11] and 21.7 µM (active) in test [12].

For `N#Cc1c[nH]cc1-c1cccc2c1OC(F)(F)O2`, the call in test [1], in test [3], in [4] and in [5] was inactive. Moreover, the Potency result in [2], in test [6], in test [7] and in test [8] was “inactive” throughout. Besides, the Potency in test [9] is 9.77 µM (active); in test [11], 13.7 µM (active); in test [12], 8.63 µM (active).

Turning to `CCN(CC)C(=O)N[C@@H]1C=C2c3cccc4[nH]cc(c34)C[C@@H]2N(C)C1`, the call in test [1], in test [3], in [4] and in test [5] was inactive. In addition, the Potency entry in test [2], in [6], in test [7], in [8], in [9] and in [10] was “inactive” throughout. Besides, the Potency result in test [14] and in test [15] was “inactive” in each case. The results for the Potency in test [11], in [12] and in [13] were 7.5 µM (active), 26.6 µM (active) and 16.8 µM (active), respectively.

For `CNC(=O)CSP(=O)(OC)OC`, the call in [1], in test [3], in test [4] and in test [5] was inactive. Further, the Potency entry in test [2], in test [6], in [7], in [8], in test [9] and in test [10] was “inactive” each time. Besides, the Potency result in test [11], in test [13], in test [14] and in test [15] was “inactive” each time.
